In all, about 370,000 compounds went through this assay and about 2,600 (0.7%) were called active. The entries come from a sample that favours actives as a whole. Values without a mark were called inactive.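 How the source made its calls: active means inhibition above a per-plate cutoff, mean inhibition of test wells between control levels plus 3 SD (cut at about 38% in these data); inactive means the rest.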

This experiment deals with COUP transcription factor 2 (Homo sapiens) (UniProt P24468). Put plainly: COUP-TFII reporter suppression in human cells – cell-based, luciferase reporter, HEK293T, luminescence, primary screen (AID 686940).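 Further: cells cotransfected with COUP-TFII expression vector driving the NGFI-A reporter; 0% = median of COUP-TF2 test wells and 100% = reporter-only cells.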 The conditions noted are these: HEK293T NGFI-A luciferase reporter, at 8.6 µM, hits give high values.
Sequence of COUP transcription factor 2 (Homo sapiens) (P24468 whole entry, looked up): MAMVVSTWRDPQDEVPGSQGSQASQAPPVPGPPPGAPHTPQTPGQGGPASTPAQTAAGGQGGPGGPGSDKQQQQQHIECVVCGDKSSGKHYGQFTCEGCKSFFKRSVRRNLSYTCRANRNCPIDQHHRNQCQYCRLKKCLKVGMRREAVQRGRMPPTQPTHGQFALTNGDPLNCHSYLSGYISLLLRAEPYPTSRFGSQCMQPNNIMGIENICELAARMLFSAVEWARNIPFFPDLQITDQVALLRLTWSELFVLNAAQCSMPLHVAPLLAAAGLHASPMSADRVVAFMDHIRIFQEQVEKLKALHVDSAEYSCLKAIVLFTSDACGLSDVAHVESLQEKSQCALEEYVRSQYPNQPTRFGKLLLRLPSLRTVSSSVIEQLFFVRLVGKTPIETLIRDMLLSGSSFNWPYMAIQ
`CC(C)(C)c1cc(C(=O)NN)n(Cc2ccc(Cl)cc2Cl)n1`: the inhibition was 12.5%.

Turning to `COc1cc(C(=O)NCc2nnc(SCC(=O)c3ccc(Cl)cc3)o2)cc(OC)c1OC`, the inhibition was 7.38%.

With `Cn1c(CNC(=O)c2ccco2)nnc1SCC(=O)N1CCN(c2ccccc2)CC1`, the inhibition was -5.83%.

Turning to `CCOC(=O)C1=C(c2ccc(OC)cc2)C(=O)c2ccccc2C1=O`, the inhibition is 74.4% (active).

Consider `CCCCCCCCn1c2c(c(=N)c3c1CCC3)CCCC2`, for which the inhibition was 84.5% (active).

For the compound `O=C(CCNC(=O)c1ccc(Cl)cc1)NC1CCCc2ccccc21` (centres undefined), the inhibition is -32.6%.

As to `CCOc1ccc(Br)cc1CSC(=N)N`, the inhibition is 22.1%.

Take `COc1ccc(N2CCN(CCNS(=O)(=O)c3ccc([N+](=O)[O-])cc3)CC2)cc1`: the inhibition was 15.2%.

`Cc1ccc(-n2c(SCC(=O)Nc3ccc(S(=O)(=O)Nc4nccs4)cc3)nnc2-c2ccccn2)cc1`: the inhibition was -5.91%.

`COc1ccc(CSc2nnc(SCC(=O)Nc3ccccc3C(F)(F)F)s2)cc1`: the inhibition is -6.32%.

For `COc1ccccc1NC(=O)CSc1nnc(CNC(=O)c2ccccc2F)o1`, the inhibition is 1.36%.

As to `Oc1ccc(/C=C/c2c(F)cccc2F)c2cccnc12`, the inhibition was 14.9%.

With `O=C(COc1ncnc2ccccc12)NC(=O)NCc1ccccc1`, the inhibition is 11.2%.

On to `Cc1ccc(-n2c(SCC(=O)Nc3cccc4ccccc34)nnc2-c2ccco2)cc1`, for which the inhibition is 6.67%.

Turning to `COCc1ccc(C(=O)NC2CC(C)(C)Cc3c2cnn3-c2ccc(C)cc2)o1` (centres undefined), the inhibition was -7.12%.

Turning to `CC(C)CNc1cccc2c1S(=O)(=O)N(Cc1cn(Cc3ccc(Cl)cc3)nn1)Cc1ccccc1O2`, the inhibition is 5.91%.

In the case of `COc1ccc(C(=O)OCCN2CCN(C3CN(Cc4cn(Cc5ccccc5F)nn4)S(=O)(=O)C3)CC2)cc1OC` (centres undefined), the inhibition is 18.4%.

As for `CCOc1ccc(N(CC(=O)Nc2c(C)n(C)n(-c3ccccc3)c2=O)S(=O)(=O)c2ccc(Cl)s2)cc1`, the inhibition is -10%.

As for `CN1CCN(c2ccc(NC(=O)c3ccc4c(c3)OCCO4)cc2Cl)CC1`, the inhibition is -69.1%.

On to `COC(=O)[C@]12C[C@H](CC(=O)NCCCN3CCCC3=O)C(=O)N(CCc3ccc(OC)c(OC)c3)C1=C[C@H](COCc1ccccc1)O[C@@H]2C`, for which the inhibition was -3.72%.

Take `CC1(C)CC2CC(C)(CN2c2ncnc3ccc(Br)cc23)C1` (centres undefined): the inhibition is 16.5%.

`OC[C@@H]1CN(Cc2ccncc2)C[C@H](n2cnc3c(N4CCN(c5ccccc5)CC4)ncnc32)O1`: the inhibition is 65.7% (active).

For the compound `Cc1nc2ccccc2cc1OCc1ccc(F)cc1`, the inhibition was 41.9% (active).

Turning to `O=C1CCC2(CCC(c3ccc(Cl)cc3)CC2)N1CCO` (centres undefined), the inhibition is 20.9%.

On to `CC(=O)Nc1ccc(C(=O)Nc2cccc(S(=O)(=O)NC3=NCCC3)c2)cc1`, for which the inhibition is -6.18%.

In the case of `CCOC(=O)[C@]12CCCC3=C1N(CCC3)C(=O)[C@@H](CC(=O)NCc1cccs1)C2`, the inhibition was -7.47%.

With `S=c1c2[nH]cnc2ncn1CCSc1ncnc2nc[nH]c12`, the inhibition is 3.01%.

Consider `O=C(NCc1cccs1)C1CCCN(S(=O)(=O)c2ccc([N+](=O)[O-])cc2)C1` (centres undefined), for which the inhibition is -10.3%.

In the case of `CC(=O)Oc1ccc(C(=O)Nc2nccs2)cc1`, the inhibition was -23.1%.

Regarding `COC(=O)[C@]12C[C@H](CC(=O)NCCc3ccccc3OC)C(=O)N(Cc3ccco3)C1=C[C@H](C(C)C)O[C@@H]2C1CC1`, the inhibition was 3.03%.

For `CC(=O)Nc1c(-c2ccc(C)cc2)nc2ccc(Cl)cn12`, the inhibition was -17.9%.

For `CCn1c2ccccc2c2cc(NC(=O)CSc3nnc(-c4ccccc4)n3-c3ccc(C)cc3)ccc21`, the inhibition is 22.1%.

Turning to `CCC(CO)Nc1cccc2c1S(=O)(=O)N(Cc1cn(Cc3ccccc3C(F)(F)F)nn1)Cc1ccccc1O2` (centres undefined), the inhibition was -2%.

As to `O=C(Nc1cc(F)cc(F)c1)OC1CCC12CCC(c1ccccc1)CC2` (centres undefined), the inhibition is 19%.

As for `COc1ccc(Cn2cc(CN3[C@@H](CC(C)C)COc4cc(Br)ccc4S3(=O)=O)nn2)cc1`, the inhibition is 0.76%.

As for `O=C(Nc1ccc(Br)cn1)C1CCN(S(=O)(=O)c2cccs2)CC1`, the inhibition is 48.1% (active).

On to `N#Cc1ccc(C2=CC(=O)C[C@H](c3ccc(Cl)cc3)C2)cc1`, for which the inhibition is 17.5%.

For the compound `CC(=O)c1cc(-c2ccc3ccccc3c2)c(=O)n2c1CCC2`, the inhibition is 16.2%.

On to `COC(=O)C12C=C3CC(c4ccccc4)=C3C(=O)N1Cc1[nH]c3ccccc3c1C2` (centres undefined), for which the inhibition was 5.87%.

As to `Cc1ccc(NC(=S)NNC(=O)CSc2nnc(SCc3ccccc3Cl)s2)cc1`, the inhibition is 9.26%.

As to `COc1cccc(CNc2nc(NCc3ccccc3OC)nc3ccsc23)c1`, the inhibition was 39.1% (active).

On to `NS(=O)(=O)c1ccc(CCNC(=O)CNC(=O)Cc2ccccc2)cc1`, for which the inhibition was 10.1%.

As for `O=S1(=O)c2ccc(Br)cc2OC[C@@H](Cc2ccccc2)N1Cc1cn(Cc2ccco2)nn1`, the inhibition is 8.82%.

Take `c1ccc(-c2cnc(CN3CCN(c4ccccc4)CC3)o2)cc1`: the inhibition was -25.5%.

On to `O=C(c1c(F)cccc1F)N1CCN(S(=O)(=O)c2ccc3c(c2)OCCO3)CC1`, for which the inhibition is 38.1% (active).

`COc1ccc(C2CC=C(C(=O)O)C(c3ccccc3F)N2S(=O)(=O)c2ccc(C)cc2)cc1OC` (centres undefined): the inhibition was 13%.

As for `C=CCN1C(=O)[C@H](CC(=O)NCCCN2CCCC2=O)[C@@]2(C(=O)OCC)CCCC=C12`, the inhibition is -4.55%.

`C=CCNc1ncnc2ccc(Br)cc12`: the inhibition is 48.3% (active).

Turning to `O=C1C=C(c2cccc(Cl)c2O)C[C@@H](c2ccc(F)cc2)C1`, the inhibition is 4.63%.

As for `O=C1CC[C@@H](COc2ccc3[nH]cc(-c4ccccc4)c3c2-c2ccccc2)N1`, the inhibition is -9.36%.

In the case of `Fc1ccc(COc2cccc(-c3n[nH]c(=S)o3)c2)cc1`, the inhibition is -3.8%.

In the case of `Cc1c(C(C)c2ccccc2O)[nH]c2ccccc12` (centres undefined), the inhibition is 13.6%.

For `N#Cc1ccccc1OC[C@@H](O)CN1CCC(C(O)(c2ccccc2)c2ccccc2)CC1`, the inhibition is -5.47%.

With `CN(c1ccc(C(=O)N2CCc3ccccc3C2)cc1)S(C)(=O)=O`, the inhibition is -7.57%.

`COc1cccc(CNC(=O)C2CCCN(c3nc4ccccc4o3)C2)c1OC` (centres undefined): the inhibition is -7.71%.

Turning to `c1coc(CCNc2ncnc3ccc(-c4ccc5c(c4)OCO5)cc23)c1`, the inhibition is -3.64%.

`O=C(NCc1ccco1)C1CCCN(S(=O)(=O)c2ccc(Cl)s2)C1` (centres undefined): the inhibition is -2.82%.

As to `CSc1nccc(NC(=O)c2ccc(C(C)(C)C)cc2)n1`, the inhibition was 64.5% (active).

With `Cc1cc(OCc2ccc(C(=O)Nc3ccc(C(=O)O)cc3)o2)ccc1Cl`, the inhibition was 10.7%.

With `CCC(=O)Nc1ccc(C(=O)CSc2nnc(CNc3ccc(Cl)cc3)o2)cc1OC`, the inhibition was 42.1% (active).

On to `C[C@@H](NC(=O)c1ccccc1OCC(=O)Nc1ccc(I)cc1)C(=O)N(C)Cc1ccccc1`, for which the inhibition was 3.89%.

Regarding `O=C(OC12CCCN(C1)/C(=C/c1ccccc1)C2)c1ccco1` (centres undefined), the inhibition was -14.4%.

For the compound `CC(C)CNS(=O)(=O)CC1NCCc2ccccc21` (centres undefined), the inhibition was 10.8%.

On to `O=C(NC1CCCCN(Cc2cccc(C(F)(F)F)c2)C1=O)c1ccccc1I` (centres undefined), for which the inhibition was 22.4%.

Regarding `CN(C)[C@H]1CCN(c2cccc3c2S(=O)(=O)N2CC[C@H](C2)O3)C1`, the inhibition was -16.6%.

Consider `CC(=O)Nc1ccc(S(=O)(=O)N2CCC(C(=O)NC3CC3)CC2)cc1`, for which the inhibition was -8.71%.

In the case of `NC(=O)c1sc2nc3c(c(-c4ccccc4)c2c1N)CCC3`, the inhibition was 57.2% (active).

`Cn1nccc1C(=O)NC1CCCc2c1cnn2-c1ccccc1F` (centres undefined): the inhibition is 63.7% (active).

On to `CCOC(=O)C1(Cc2ccccc2)CCN(Cc2cn(C(C)=O)c3ccccc23)CC1`, for which the inhibition was 19.5%.

Regarding `N#CC(C#N)=CN=c1ccn(Cc2ccc(Cl)cc2Cl)cc1`, the inhibition is 41.5% (active).

As for `COP(=O)(O)CNC(=O)OCc1ccccc1`, the inhibition was -0.48%.

As for `Cc1cc(C(=O)NC2CC(C)(C)Cc3c2cnn3-c2ccccc2)n[nH]1` (centres undefined), the inhibition was -4.58%.

In the case of `Cc1ccccc1OCC(=O)Nc1ccc(N2CCN(C(=O)C(C)C)CC2)c(Cl)c1`, the inhibition was 40.9% (active).

For the compound `COc1cccc(CSc2nnc(-c3cccnc3)n2Cc2ccccc2)c1`, the inhibition was 14.1%.

As to `Cc1ccc(N2CC(C(=O)Nc3ccc(S(=O)(=O)N4CCCC4)cc3)CC2=O)cc1C` (centres undefined), the inhibition was -1.2%.

With `Cc1ccccc1CS(=O)(=O)Cc1ccc(C(=O)Nc2ccc(Cl)cc2)o1`, the inhibition was 60.1% (active).

With `COc1cc(/C=C/C(=O)n2cnc3ccccc32)cc(OC)c1OC`, the inhibition is 47.1% (active).

For the compound `C=CCN1C(=O)[C@@H](CC(=O)NCCCCc2ccccc2)[C@]2(C(=O)OCC)CCCCC/C=C/12`, the inhibition is -17.9%.

With `Cc1nc(CNS(=O)(=O)c2cc([N+](=O)[O-])ccc2C)cs1`, the inhibition was -13.5%.

Take `C#CCN([C@H](C(=O)OC)C(C)CC)S(=O)(=O)c1ccccc1Br` (some centres undefined): the inhibition was -21.6%.

As to `C[C@@H]1ON(C)[C@H]2C[C@H]3c4[nH]c5cccc(-c6ccc7c(c6)OCO7)c5c4CCN3C[C@@H]12`, the inhibition was -15.3%.

Turning to `COC(=O)C1CN(CC(C)C)CCS(=O)(=O)N1Cc1ccc(C)cc1` (centres undefined), the inhibition was 0.94%.

As for `Cc1nc(CNc2ncnc3ccc(-c4ccc5c(c4)OCO5)cc23)cs1`, the inhibition is 10.5%.

Consider `O=C(Nc1ccc(S(=O)(=O)N2CCOCC2)cc1)C1CCN(S(=O)(=O)c2ccc(Cl)cc2)CC1`, for which the inhibition was 44.8% (active).

(Values after PubChem BioAssay AID686940 (The Scripps Research Institute Molecular Screening Center, 2013).)
